Screening data deposited in PubChem by several laboratories.
Shown are actives, neighbours in structure and some others; about 1.6% of the full set was active somewhere.
E-sel TNF inh = E-selectin induction blockers in HUVEC – imaging, immunofluorescence, high content, primary screen | HUVEC TNFa-induced E-selectin immunofluorescence | inhibition, % at 2 µM | hit rate 0.71% among 120,000;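 active = inhibition above the batch mean plus 3 SD, and confirmed as a hit on visual image review, cut at about 43% in these data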;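 also: 0% = TNF-stimulated DMSO wells and 100% = unstimulated control wells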
S1P2 antag = human S1P2 receptor antagonists, primary screen, cell-based | hit rate 0.21% among 97,000 | inhibition, % at 5 µM | cell-based S1P2 antagonist assay, inhibition at 5 uM; in the data active = inhibition above about 45%;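 also: CRE beta-lactamase reporter cells expressing human S1P2 stimulated with S1P; 0% = agonist at EC80 alone and 100% = agonist plus reference antagonist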
Target sequence (O95136 whole entry, looked up): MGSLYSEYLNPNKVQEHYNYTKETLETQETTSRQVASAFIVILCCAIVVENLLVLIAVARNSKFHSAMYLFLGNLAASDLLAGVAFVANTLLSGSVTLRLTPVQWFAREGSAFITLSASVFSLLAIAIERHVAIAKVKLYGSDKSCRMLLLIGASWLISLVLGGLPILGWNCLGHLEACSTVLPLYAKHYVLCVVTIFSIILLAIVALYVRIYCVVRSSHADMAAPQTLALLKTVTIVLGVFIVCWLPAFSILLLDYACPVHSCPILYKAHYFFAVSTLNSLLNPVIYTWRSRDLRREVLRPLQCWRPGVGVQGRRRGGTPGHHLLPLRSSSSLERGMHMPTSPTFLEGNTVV
S1P2 agonist = S1P2 receptor agonists, primary screen, cell-based. Sphingosine 1-phosphate receptor 2 (Homo sapiens), O95136. S1P2-expressing cell line, agonist reporter read-out. activation, % at 4.5 µM. hit rate 0.46% among 97,000; in the data active = activation above about 16%;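 also: 0% = vehicle low control and 100% = maximal reference agonist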
HUVEC tox TNFa = cytotoxicity in TNFa-stimulated HUVEC, primary screen, cytotoxicity control for VCAM1 expression modulator project, imaging, Hoechst nuclei count; hit rate 0.17% among 93,000; AID 848, 2007; cell count reduction, % at 2 µM; HUVEC TNFalpha-stimulated, Hoechst cell count;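 active = cell count reduction exceeding the screen mean by over 5 SD, scaled to untreated wells per plate, cut at about 78% in these data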;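 also: cells counted after 24 h of TNF alpha exposure following the 1 h pretreatment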
cytoskel mod = modifiers of F-actin cytoskeleton organization, primary screen, imaging, HUVEC, phalloidin staining, high-content imaging. HUVEC TNFa F-actin phalloidin imaging. inhibition, % at 2 µM. hit rate 0.18% among 91,000;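 active = inhibition above the batch mean plus 3 SD and confirmed as a hit by visual image inspection, cut at about 30% in these data, passing the limit was not always enough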
VCAM1 TNFa inh = inhibitors of TNFa-induced VCAM1 expression, primary screen, imaging, HUVEC, TNFa stimulus, immunofluorescence; AID 802, 2007; HUVEC TNFa-induced VCAM-1 immunofluorescence, high-content imaging; hit rate 0.48% among 95,000; inhibition, % at 2 µM;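 active = inhibition above the batch mean plus 3 SD, with images confirmed as a hit by eye, cut at about 37% in these data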;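 also: 0% = TNF-stimulated DMSO wells and 100% = unstimulated control wells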
* marks the source's active call; other numbers are inactive results; · = no result shown.

SMILES	E-sel TNF inh	S1P2 antag	S1P2 agonist	HUVEC tox TNFa	cytoskel mod	VCAM1 TNFa inh
Cc1ccc(C(=O)Nc2ccc(O)cc2C(=O)O)cc1C	-8	-4	-3	4	·	-3
COc1ccc(/C=N/NC(=O)c2nc(-c3ccccc3)cc(-c3ccccc3)n2)cc1OC	-14	29	-12	-9	8	6
COc1ccc(C(=O)NCC(C)C)c(OC)c1	91*	14	-2	-12	-16	-5
COc1ccc(C(=O)NC2(C(F)(F)F)NC(=O)N(CCCc3ccccc3)C2=O)cc1OC (stereo unspecified)	15	·	·	·	·	·
Cc1ccc(-c2nnc3ccc(SCC(=O)Nc4cc(C)on4)nn23)cc1	-12	3	-4	24	66*	5
CCOc1ccc(C(F)(F)F)cc1NC(C)=O	·	-1	-3	15	-18	2
CC(C)Sc1nc2c(c(=O)n1-c1ccc(F)cc1)SCC2	12	-20	-3	6	2	94*
C=CCn1c(SCc2c(Cl)cccc2Cl)nnc1-c1cccnc1	18	0	0	-24	0	3
COc1ccc(N2CCN(C(=O)CSc3nnc4c(C)cc5cc(C)ccc5n34)CC2)cc1	·	17	-2	-14	51*	-5
Cc1cccc(C)c1NC(=O)CN(c1ccccn1)S(=O)(=O)c1ccccc1	16	·	·	·	·	·
FC(F)(F)c1cc(-c2ccc3c(c2)OCO3)nc(NCc2ccco2)n1	19	1	2	78*	-7	78*
Cc1cc(N2CCOCC2)nc(NCc2ccccc2)n1	11	26	-9	-41	6	9
Cc1ccc(-c2ccc(=O)[nH]n2)cc1	-16	0	-2	-20	-7	5
Cc1ccc(Cn2c(=N)c(C(=O)NCc3ccco3)cc3c(=O)n4ccccc4nc32)cc1	-7	-29	24*	-14	-16	-5
Cc1cc(-c2nnc(SCC(=O)NC3CCCC3)o2)no1	8	15	70*	-22	10	0
CC(=O)Nc1ccc(S(=O)(=O)NC(C)C(=O)NCCc2ccc(F)cc2)cc1 (stereo unspecified)	-30	·	·	·	·	·
Cc1nccn1-c1ccc(C(F)(F)F)cc1NC=O	3	24	0	-5	73*	-4
CCC(=O)Nc1cc(C(=O)OCc2ccc(C(=O)Oc3ccccc3)cc2)ccc1C	0	·	·	·	·	·
COC(=O)C1=CN(CCCN2CCCC2=O)C=C(C(=O)OC)C1c1ccccc1C(F)(F)F	20	-11	20*	-6	-11	-11
CCn1c2ccc(C)cc2c2nc3cc(C(=O)O)ccc3nc21	15	·	·	·	·	·
COc1ccc(C(O)C(CN2CCOCC2)c2ccccc2)cc1F (stereo unspecified)	18	-4	0	-17	-3	13
Cc1ccc(NC(=O)CC2NCCNC2=O)cc1 (stereo unspecified)	-3	-2	-2	-8	-3	2
COc1ccccc1NC(=O)CN1CCC(n2c(C)nc3cc(F)ccc32)CC1	11	-30	19*	-11	-30	34
CCC(C)NS(=O)(=O)c1ccc(OCC(=O)N2CCCC2)cc1 (stereo unspecified)	-2	-1	-4	-29	12	8
COc1ccccc1-c1cc(C(F)(F)F)nc(S(=O)(=O)CCCC(=O)NC(C)C)n1	12	-16	-10	0	-2	26
SMILES	E-sel TNF inh	S1P2 antag	S1P2 agonist	HUVEC tox TNFa	cytoskel mod	VCAM1 TNFa inh
CCC(C)N1CCN(C(=O)c2cccs2)CC1 (stereo unspecified)	6	-9	-6	-17	-21	-15
Cc1cc(N2CCCCC2)nc(NCc2ccccc2)n1	72*	27	-8	-10	-2	9
COCCCn1c(SCC(=O)Nc2nnc(C)s2)nnc1-c1ccoc1C	-4	4	-7	-10	4	-2
Cc1ccc(NC(=S)NCc2ccccc2)cc1[N+](=O)[O-]	-1	·	·	·	·	·
COCCn1nnnc1CN1CCN2CCCC2C1 (stereo unspecified)	·	10	43*	·	·	·
O=S1(=O)C=C(Sc2nnc(-c3ccccc3)o2)c2ccccc21	100*	·	·	·	·	·
Cc1cccc(NC(=O)C2NC(=O)CC2c2ccccc2)c1C (stereo unspecified)	·	11	-2	-17	6	0
CCOC(=O)CSc1nc2cc(C)ccc2cc1C#N	18	-22	-2	-20	-17	-21
CC(=O)Nc1nc2n(n1)C(c1ccc(F)cc1)C=C(c1ccccc1)N2 (stereo unspecified)	-7	56*	-9	-9	38*	10
Cc1nc(CN2CCN(C(=O)c3ccc(C(C)(C)C)cc3)CC2)cs1	6	13	-2	-39	10	8
Cc1oc(-c2ccccc2Cl)nc1CN1CCCN(C(=O)c2ccco2)CC1	-17	·	·	·	·	·
Cc1cc(N2CCOCC2)c2c(N)c(C)cc(C)c2n1	-42	-9	-6	·	·	100*
CC(=O)Nc1nc(C)c(-c2csc(Nc3cccc([N+](=O)[O-])c3)n2)s1	24	6	-2	-22	5	-7
Cc1noc(C)c1S(=O)(=O)N1CCC2(CC1)OCCO2	-4	-21	-4	95*	-14	88*
O=S(=O)(c1cccc(Cl)c1Cl)N1CCCCC1	19	2	-2	9	-7	8
CC(=O)Oc1ccc(C(=O)Nc2cc(C)ccc2NC(=O)COc2ccccc2)cc1	-15	18	-8	·	-11	6
Cc1ccc(NC(=O)NNC(=O)c2ccccc2)cc1	-28	·	·	·	·	·
C/C=C/COC(=O)c1[nH]c2c(c1C)C(=O)CC(c1ccco1)C2 (stereo unspecified)	·	-7	-1	64	-4	51*
O=C(O)CCC(NC(=O)OCc1ccccc1)C(=O)O (stereo unspecified)	3	-22	-2	-7	-8	-4
Cc1cccc(NC(=O)Cn2nc(C(F)(F)F)cc2C2CC2)c1	-27	-5	-6	-13	40*	-48
CC(C)C(=O)N(c1ccc(F)cc1)C1C=CS(=O)(=O)C1 (stereo unspecified)	82*	12	-4	-18	10	-10
CCN(CC)c1ccc2cc(-c3nnc(-c4ccccc4)o3)c(=O)oc2c1	-5	-10	-2	-14	23	-20
C=CCC(Nc1ccccc1)C12C=CC(O1)C(C(=O)OC)=C2C(=O)OC (stereo unspecified)	11	65*	-3	-6	-10	7
COc1cccc(C(C)NC(=O)c2c(F)cccc2Cl)c1 (stereo unspecified)	61*	·	·	·	·	·
C#CCNc1nc(CC)nc2c1nnn2Cc1ccccc1F	4	-30	28*	·	12	·
COC(=O)CCc1sc(Nc2ccccc2)nc1-c1ccc(OC)cc1	-4	·	·	·	·	·
COc1cc(NC(=O)CN2C(=O)NC(C)(CCC(C)C)C2=O)cc(OC)c1 (stereo unspecified)	-1	11	-3	-31	27	6
